Measured values as given in the supplement of paper PMC12636033.
± gives the standard deviation of the averaged measurements. The full ranking holds about 33,000 sequences; the median of “E-score (rank enrichment, -0.5 to 0.5)” is about -0.0068, and the highest 2% start at about 0.24. The sample as a whole holds a higher share of the highest values than the screen did.

Tested on: muMax20 (Max(13-93) K31hArg/K57hArg, M65Nle)
Experiment: PBM 8-mer E-score (E-score (rank enrichment, -0.5 to 0.5)); higher = stronger preferential binding
Method: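 Protein binding microarray (universal PBM chip covering all 10-mers in fixed probe flanks) with chemically synthesized human Max(13-93) bHLH-LZ analogs (not full-length Max) bearing noncanonical residues (hArg, Tha, Aib, Nle at 65) and aromatic Cys staples. Read-out per 8-mer (and its reverse complement): E-score (rank-based enrichment, -0.5 to 0.5) and Z-score of median probe intensity.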

Sequence	PBM 8-mer E-score
GAAACAAA	0.236 ± 0.039
ATAATCAA	0.0671 ± 0.022
CCCGTGTC	-0.147 ± 0.032
TTCCCGAA	-0.0933 ± 0.0092
CTAATACC	0.0669 ± 0.08
ACCCGAGG	-0.1291 ± 0.0004
AAAAATAT	0.229 ± 0.035
ATTGTATC	0.304 ± 0.027
GATTAACA	0.156 ± 0.037
ATCTCCGG	-0.11 ± 0.16
AGCGTGAG	0.0998 ± 0.075
TCACTCCA	-0.0737 ± 0.21
CAATTTGG	0.0732 ± 0.059
ACGTATTG	0.0861 ± 0.067
TACATGTA	0.157 ± 0.069
TCAGTAAA	0.013 ± 0.12
AGAGCATA	0.0465 ± 0.086
ACCATGTG	0.359 ± 0.078
ACAATAAT	0.286 ± 0.0027
ATTGTATA	0.131 ± 0.13
ATAACACA	0.186 ± 0.067
CACGCGGG	0.154 ± 0.086
ACGAGCAG	-0.0192 ± 0.02
ATAAAGTG	0.0933 ± 0.062
AGACAACA	0.0868 ± 0.027

Sequence	PBM 8-mer E-score
GTGTCTAA	0.0915 ± 0.069
ATGTGTGG	0.104 ± 0.095
AGTTTATG	0.0668 ± 0.014
AATGTATA	0.279 ± 0.074
GATGCTGA	-0.131 ± 0.16
AAACATGT	0.331 ± 0.04
ATGTGTAC	0.113 ± 0.057
GTGGACGA	-0.0727 ± 0.036
CATGTGGA	0.213 ± 0.054
CTAAAGAA	0.0925 ± 0.088
ACACACGA	0.188 ± 0.037
AACGTGGA	0.162 ± 0.015
AGAGCAAT	-0.0507 ± 0.013
CATGATTA	0.281 ± 0.049
ACATAATC	0.0995 ± 0.051
GTGATTAA	0.256 ± 0.066
CACGTGTA	0.444 ± 0.054
AAATAACA	0.204 ± 0.018
AGGCGGGA	0.0523 ± 0.011
TTAATAAA	0.238 ± 0.028
GCCTACGC	-0.109 ± 0.09
CCGGACCC	-0.294 ± 0.09
ATGATTGA	0.127 ± 0.063
ATAAATAG	0.167 ± 0.075
AATAATGA	0.269 ± 0.062

Sequence	PBM 8-mer E-score
AACGAATC	0.023 ± 0.089
AGTGTAGG	0.0989 ± 0.087
AACTGGGT	-0.078 ± 0.061
ATACAAAC	0.225 ± 0.037
ACCCAGAC	-0.109 ± 0.007
ATTACAGG	0.236 ± 0.066
ATGTTTAG	0.222 ± 0.12
GTGAGCGA	-0.125 ± 0.059
GTAGAATA	0.235 ± 0.044
GACATATC	0.135 ± 0.032
CGCCGCTA	-0.204 ± 0.0029
ATTGATCG	0.103 ± 0.027
ACATATAT	0.323 ± 0.054
GTGAGTGA	-0.073 ± 0.17
CATAGCAA	0.209 ± 0.024
ATAACGCG	0.073 ± 0.11
AGACGGAT	0.0634 ± 0.17
ATCGTAAG	0.00053 ± 0.19
AAAAAAAG	0.178 ± 0.016
GATGTATA	0.103 ± 0.14
CAAGCGCC	-0.192 ± 0.11
ATATTTAC	0.196 ± 0.025
GGCCAAGA	-0.116 ± 0.056
AATTGGGT	0.181 ± 0.051
GGTGAAGA	-0.0661 ± 0.032

Sequence	PBM 8-mer E-score
AATGAATC	-0.0408 ± 0.034
CTCAAATA	0.0362 ± 0.0096
ACCACATG	0.319 ± 0.077
GCGTGTTA	0.195 ± 0.089
GAGTGGCA	-0.0109 ± 0.066
CTGTAATA	0.175 ± 0.023
TACCGGAA	-0.106 ± 0.24
AACCTTAT	0.0715 ± 0.044
ACATGAAC	0.0854 ± 0.018
AAACACGT	0.342 ± 0.016
CAACTGCC	0.0721 ± 0.014
GCTCCCCA	0.128 ± 0.042
ACTGGATC	-0.0849 ± 0.029
GATCAACA	0.0109 ± 0.0053
ACTGATGG	-0.0638 ± 0.09
ATAAAGCA	0.243 ± 0.037
GCATTGCA	0.14 ± 0.028
GGTAAGAA	0.0527 ± 0.1
TAATAACA	0.124 ± 0.0069
AGCACATG	0.266 ± 0.049
TAAAACTA	0.239 ± 0.11
TGCTCGAA	0.069 ± 0.0081
GTTGTTTA	0.32 ± 0.063
ACAACATG	0.265 ± 0.008
AGACTAAT	-0.0591 ± 0.045

Sequence	PBM 8-mer E-score
AACAATAA	0.247 ± 0.0054
AGGCACGA	0.109 ± 0.032
ACGTGTGA	0.19 ± 0.11
AGTGTGAG	0.163 ± 0.14
ATAAATAT	0.319 ± 0.01
TGCAAGCA	-0.0637 ± 0.018
GCGCCTCA	-0.0397 ± 0.1
AACACATC	0.0883 ± 0.011
GATTAAGA	0.119 ± 0.07
AGTCCTGA	-0.233 ± 0.16
ATAAACTG	0.0137 ± 0.077
ATCACGTC	0.182 ± 0.045
ATATTAAG	0.163 ± 0.058
CAAATACA	0.325 ± 0.037
GGGGCCCC	-0.138 ± 0.039
ATACATTC	0.244 ± 0.0028
ACATATCG	0.046 ± 0.074
AATGAACT	-0.00523 ± 0.086
AACTTCTT	0.155 ± 0.031
ACAACCAC	0.033 ± 0.02
GTACTAAA	0.108 ± 0.067
GAACGCCA	-0.206 ± 0.021
ACGACGCA	0.00737 ± 0.11
CAGAACTA	-0.169 ± 0.18
CAAGTCGC	-0.102 ± 0.035

Sequence	PBM 8-mer E-score
ATAATATA	0.263 ± 0.042
AATGGATC	-0.167 ± 0.0063
ACATATAA	0.336 ± 0.069
CCATAATA	0.213 ± 0.05
GTATATTA	0.28 ± 0.025
CCTTTCCA	0.0937 ± 0.037
CACGTGGG	0.447 ± 0.062
CGAATATA	0.237 ± 0.065
AGCTTAAC	-0.126 ± 0.1
CTATACCC	-0.0276 ± 0.12
ACACGTCA	0.246 ± 0.006
AAAAAACA	0.272 ± 0.11
GATGTGCA	0.03 ± 0.16
ATATACAC	0.169 ± 0.004
ATTGTATG	0.139 ± 0.039
AATATATT	0.244 ± 0.0097
CTGTTTAC	0.106 ± 0.041
GAATACAC	0.123 ± 0.014
AGTAGGAC	0.103 ± 0.047
AGAAATAA	0.259 ± 0.097
AAGAAAGA	-0.00904 ± 0.054
CAGGCTGG	-0.172 ± 0.05
GAATCCAC	0.0142 ± 0.053
AAACGCGT	0.0946 ± 0.058
GACACCAA	-0.0812 ± 0.037

Sequence	PBM 8-mer E-score
GCAGGTCA	-0.191 ± 0.0023
GACAATAC	0.21 ± 0.021
ACCCCCAA	-0.14 ± 0.0093
ACCCAACC	0.0711 ± 0.054
ACGTGCGG	0.105 ± 0.078
CTGACTAC	-0.0404 ± 0.19
CATGAATG	0.126 ± 0.15
GACATATA	0.0588 ± 0.11
ATAATTAT	0.276 ± 0.0028
GTGTACAA	0.1868 ± 0.0017
ATATGCCG	0.0671 ± 0.1
CGGACAGC	-0.13 ± 0.064
TATCAACA	0.158 ± 0.054
ACAACAAA	0.163 ± 0.0084
CTCTGCTA	-0.193 ± 0.028
AGCGTGGA	0.045 ± 0.011
TCAGGTAA	0.0683 ± 0.047
AGCATGTC	0.0591 ± 0.078
AAATTGAC	-0.0252 ± 0.075
ATGTTGTG	0.145 ± 0.062
ACCGGACT	-0.151 ± 0.13
AAAGCAGA	0.176 ± 0.01
ACCAATTG	0.211 ± 0.013
